# In the library only some 9.2% were active in any assay of this set; here they are far more common.
# FLuc modulator = counter-screen for miR-21 project: firefly luciferase inhibitors or activators; AID 588342; Potency, µM (titrated, usually from 57.5 µM), hits mostly inhibitors; P08659; hit rate 6.9% among 360,000; purified FLuc, Km substrates, luminescence inhibition; further: nearly all actives have a fitted effect of over 55% in size
# Target sequence (P08659 whole entry, looked up): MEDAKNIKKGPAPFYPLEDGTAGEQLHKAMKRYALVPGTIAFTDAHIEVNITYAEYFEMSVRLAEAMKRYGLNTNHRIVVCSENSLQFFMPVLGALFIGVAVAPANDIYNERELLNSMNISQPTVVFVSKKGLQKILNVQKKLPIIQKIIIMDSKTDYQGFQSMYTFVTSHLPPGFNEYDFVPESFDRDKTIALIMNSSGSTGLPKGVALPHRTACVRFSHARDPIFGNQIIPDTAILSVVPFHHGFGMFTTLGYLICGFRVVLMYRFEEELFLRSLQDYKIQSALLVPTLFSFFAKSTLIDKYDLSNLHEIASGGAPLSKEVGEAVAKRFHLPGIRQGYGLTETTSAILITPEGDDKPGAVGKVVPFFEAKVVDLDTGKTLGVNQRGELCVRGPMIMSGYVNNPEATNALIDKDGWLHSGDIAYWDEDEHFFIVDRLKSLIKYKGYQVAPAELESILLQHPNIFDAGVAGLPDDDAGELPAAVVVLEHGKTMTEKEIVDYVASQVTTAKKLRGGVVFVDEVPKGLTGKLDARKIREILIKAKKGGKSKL
#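 Purified P. pyralis luciferase (10nM final) with 10uM D-luciferin and 10uM ATP (Km levels) in 50mM Tris acetate pH 7.5, 10mM Mg acetate, 0.01% Tween-20, 0.05% BSA; qHTS 6-point titration, ~60 µM downward; luminescence read.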
# Rab9 prom act = activators of Rab9 promoter. Huh7 Rab9 promoter-luciferase reporter, luminescence, 24 h. Potency, µM (series often up to 9.22 µM), actives largely listed as activators. hit rate 2.8% among 320,000; further: nearly all actives have a fitted effect of over 60% in size
#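 Cells were plated at 1500 per well in reduced-serum medium with 10% FBS and left 2 h. Compound in DMSO was then added for 24 h at 37 °C. Reporter signal was read by luminescence after 10 min with luciferase detection reagent.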
# NPC1 prom act = activates the NPC1 promoter; Huh7 NPC1 promoter luciferase reporter, 24 h; Potency, µM (top dose mostly 9.22 µM), hits mostly activators; hit rate 2.4% among 320,000; further: nearly all actives have a fitted effect of over 60% in size
#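 Luminescence from an NPC1 promoter-driven luciferase reporter in stably transfected Huh7 cells was measured after 24 h compound treatment at 37 °C, followed by 10 min ambient incubation with luciferase detection reagent.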
# SMN2 splice up = increases expression of the SMN2 splice variant. HEK293 SMN2-luciferase splicing reporter, luminescence, 30-36 h. Potency, µM (titrated, usually from 46.1 µM), most hits filed as activators. hit rate 2.8% among 210,000; further: nearly all actives have a fitted effect of over 55% in size
#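 HEK293 cells carry an SMN2 minigene-luciferase reporter in which exon 7 inclusion puts luciferase in frame. Cells were seeded at 2000 cells/well, attached for 10-12 hours, then exposed to compounds for 30-36 hours at 37C before ONE-Glo luminescence.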
# ELG1 genotoxic = induces genotoxicity in HEK293T cells with luciferase-tagged ELG1 | AID 504466 | Potency, µM (doses to about 46 µM), most hits filed as activators | HEK293T ELG1-luciferase reporter, luminescence, 16 h | hit rate 1.3% among 330,000; further: nearly all actives have a fitted effect of over 60% in size
#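 16 hr compound incubation (37 °C, 5% CO2) of HEK293T cells carrying luciferase-tagged ELG1; luciferase then measured by ONE-Glo luminescence after 30 min at RT.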
# ELG1 DNA repair = blocks ELG1-dependent DNA repair in HEK293T cells | Potency, µM (highest dose often 46.1 µM), hits mostly inhibitors | HEK293T ELG1-luciferase reporter, luminescence, 16 h; DNA damage induced by 5-fluorouridine | AID 504467 | hit rate 2.3% among 330,000; further: nearly all actives have a fitted effect of over 55% in size
#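 HEK293T cells expressing luciferase-tagged ELG1 (2,000/well) received 5-Fluorouridine plus compound or DMSO for 16 hr at 37 °C. Luciferase was read by ONE-Glo luminescence after 30 min at room temperature.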
# Numbers stand for hits; n = inactive; u = inconclusive; x = no result given; [ ] = remark or other dose. The call rests on the fitted dose curve; in most records, active means well fitted curve in the direction sought with a large enough effect; inconclusive means small, poorly fitted or top-dose-only effect, or another doubt; inactive means no such curve, though single readings can be large; an effect the other way counts as inactive or inconclusive.
SMILES,FLuc modulator,Rab9 prom act,NPC1 prom act,SMN2 splice up,ELG1 genotoxic,ELG1 DNA repair
CCC(=O)Nc1ccc(NC(=O)c2ccc3c(c2)OCO3)cc1,n,n,n,n,n,u
Cc1ccc(N(CCC#N)C(=O)CCl)cc1C,n,n,n,n,n,18.4µM
c1ccc(OCc2nc(-c3ccccc3)no2)cc1,27µM,u,u,u,15µM,u
CCOC(=O)c1cnc2ccc(C)cc2c1Sc1ccc(F)cc1,24µM,n,n,n,n,n
N#CC1(NC(=O)COC(=O)c2cccc(-n3cnnn3)c2)CCCCC1,n,n,n,x,n,u
Cc1sc2ncn(CC(=O)N3CCN(c4cccc(Cl)c4)CC3)c(=O)c2c1S(=O)(=O)N1CCN(c2ncccn2)CC1,n,x,x,n,x,x
CC1CCCCC1NC(=O)CNC(=O)c1cccs1 (stereo not given),n,n,n,x,n,n
CC(C)(C)C1CCc2oc3ccc(NS(=O)(=O)c4cc(Cl)ccc4Cl)cc3c2C1 (stereo not given),n,x,x,n,x,x
O=C1N/C(=N/O)S/C1=C/c1cccnc1,u,n,n,n,n,n
Oc1c(C=Nc2ccc(Cl)cn2)sc2ccccc12,0.34µM,u,u,x,5.8µM,u
CS(=O)(=O)Nc1ccc(-c2cn3cccnc3n2)cc1,u,n[1.84 µM],n,x,n,u
Cc1nn(-c2ccccc2)c(C)c1/C=N/NC(=O)c1cc(-c2ccc(Cl)s2)[nH]n1,10.7µM,n,n,n,n,u
COCCn1cnc2c(c1=O)c1nc3ccccc3nc1n2/N=C/c1cccc(OC)c1,n,n,n,x,n,21µM
Cc1ccc(CSC2=Nc3ccccc3C3=NC(CC(=O)NCc4cccs4)C(=O)N23)c(C)c1 (stereo not given),n,x,x,x,x,x
C[C@H](NC[C@H](O)CP(=O)(O)Cc1ccccc1)c1ccc(Cl)c(Cl)c1,x,x,x,n,x,x
COC(=O)c1cccc(NC(=O)Nc2ccc(Cl)c(Cl)c2)c1,15µM,3.5µM,u,n,n,u
CCc1c(C(=O)NNC(=S)Nc2ccc(S(=O)(=O)Nc3ncccn3)cc2)csc1C,n,n,n,x,n,n
Clc1ccc(SCc2cc(-c3ccccc3)no2)cc1,u,n,n,n,n,u
COc1cc(Cl)c(NC(=O)CN2C(=O)c3cccnc3Sc3ccccc32)c(OC)c1,n,x,x,n,x,x
COc1ccccc1NC(=O)NNC(=O)c1ccc2ccccc2c1,n,n,n,x,n,n
CCCCCc1ccc(-c2ccc(/C=C/C(=O)O)cc2)nc1,0.38µM,u,u,n,u,u
Cc1cccn2c(=O)c(C(=O)NCc3ccccc3Cl)c(O)nc12,n,x,x,n,x,x
COc1ccc(-c2cc(COc3ccccc3)on2)cc1,11µM,4µM,u,u,u,u
ClCc1cc2ccccc2nc1Cl,n,n,n,n,n,n
Oc1ccc(-c2csc(Nc3ncccn3)n2)cc1O,8.5µM,n,n,u,u,u
SMILES,FLuc modulator,Rab9 prom act,NPC1 prom act,SMN2 splice up,ELG1 genotoxic,ELG1 DNA repair
COc1ccc(-n2c(=O)c3c(c4cc(OC)ccc4n3C)n(Cc3cc(C)ccc3C)c2=O)cc1,n,x,x,x,x,x
Cc1ccc2cc(CN(CC(C)C)S(=O)(=O)c3cccc4nonc34)c(=O)[nH]c2c1,n,n,n,x,n,n
CCc1ccc2occ(CC(=O)Nc3c(C(=O)c4ccccc4)oc4ccccc34)c2c1,n,x,x,n,x,x
CCOc1ccc(NC(=O)CNc2ccc(C)cc2Cl)cc1,9.5µM,n,n,n,n,n
CCOC(=O)c1ccccc1NC(=O)c1cn(-c2ccc(OC)cc2)c(=O)c2ccccc12,n,n,n,n,n,6.5µM
Cc1ccc(C(=O)NC2CCN(C(=O)Nc3ccccc3)CC2)cc1,n,n,n,x,n,n
CCC(=O)Nc1cccc(-c2nc3ccc(C)cc3o2)c1,2.4µM,4.5µM,2.8µM,x,u,u
Cn1c(-c2cccc(Br)c2)cnc1NCc1cccc(F)c1,n,x,x,n,x,x
Cc1cc(=O)oc2cc(O)c(CN(C)CC(=O)O)cc12,x,x,x,n[9.22 µM],x,x
O=C1CCCCC1Sc1nnc(-c2ccc3c(c2)OCO3)o1 (stereo not given),0.601µM,0.1µM,0.199µM,u,n,u
Cc1ccccc1OCC1Cc2c(nc(N)c(C#N)c2N)O1 (stereo not given),13µM,u,u,x,u,u
CCOc1ccc(Nc2ncnc3c2nc2n3CCCC2)cc1,15.1µM,x,x,x,x,x
CCC(=O)Nc1ccc(-c2nc3ncccc3o2)cc1C,n,x,x,u,x,x
COc1ccc(C(=O)COC(=O)c2cccnc2SC)cc1,3.79µM,n,n,n,n,n
COc1ccc(NC(=O)CS(=O)c2cccc(Cl)c2)cc1 (stereo not given),n,n,n,x,n,n
O=C(/C=C/Nc1ccc(F)cc1F)c1cccs1,0.107µM,2µM,0.562µM,0.398µM,u,u
C#Cc1cccc(Nc2ncnc3cc(OC)c(OC)cc23)c1,x,x,x,n,x,x
COc1ccc(NC(=O)c2oc3ccccc3c2NC(=O)Cc2cccs2)c(OC)c1,n,x,x,n,x,x
CCOc1ccc(CCNC(=O)c2sc3ncccc3c2-n2cccc2)cc1OCC,n,x,x,x,x,x
O=Cc1c(-c2ccccc2)cc2oc3ccccc3cc1-2,0.76µM,3.5µM,n,x,3.7µM,u
O=C(NCCCN1CCN(c2ccccc2F)CC1)c1ccc2nc(N3CCCCC3)sc2c1,u,x,x,5.6µM,x,x
COc1cccc(CNC(=O)c2ccc(NC(=O)N3CC(C)Sc4ccccc43)cc2)c1 (stereo not given),n,x,x,n,x,x
Cc1ccc(C(=O)CNc2ccccc2C)cc1,6µM,n,n,n,u,u
C[C@@H]1CN([C@@H](C)CO)C(=O)Cc2cc(NC(=O)Nc3ccc4c(c3)OCO4)ccc2O[C@@H]1CN(C)C(=O)NC1CCCCC1,x,x,x,x,n,n
O=C(CSc1nnc(NC(=O)c2ccccc2)s1)NC1CCCC1,2.69µM,u,u,x,n,u
SMILES,FLuc modulator,Rab9 prom act,NPC1 prom act,SMN2 splice up,ELG1 genotoxic,ELG1 DNA repair
COc1ccccc1C(=O)NCCn1cc(SCC(=O)Nc2ccccc2F)c2ccccc21,n,x,x,n,x,x
CC(OC(=O)CCN=C1NS(=O)(=O)c2ccccc21)C(=O)Nc1ccc(S(N)(=O)=O)cc1 (stereo not given),n,n,n,x,n,n
O=C(COc1ccc(NC(=O)c2ccccc2)cc1)c1ccccc1,2.1µM,n,u,x,n,n
O=c1oc(-c2ccccc2)nc2sc3c(c12)CCC3,2.4µM,n,n,u,n,u
CCCCOC(=O)c1ccc(NC(=O)c2cc(-c3cccs3)on2)cc1,n,x,x,x,x,x
CCCC(=O)Nc1cccc(-c2nc3cc(C)c(C)cc3o2)c1,0.6µM,4µM,2.2µM,u,u,u
